The supplement of paper PMC10849652
Of roughly 7,900 targets only a part is listed; those with a hit were picked by preference. About 0.6% of all pairs of compound and target were hits.

Legend:
Assay in all cases: log2 fold change, soluble protein after heating vs DMSO (PISA); higher = thermal stabilisation; K562 cells, 10 uM, 30 min; active = over 0.2 and 3.5 SD of the protein, either way, in both replicates (recomputed)
[1] = compound: C1COCCN1CCN2C3=CC=CC=C3N=C2NC(=O)C4=CC(=CC=C4)[N+](=O)[O-] [IRAK-1-4 Inhibitor I]
How it was run: (§1)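 K562 cells (2×10^6 cells/mL) were treated with 10 μM compound for 30 min, and aliquots were heated for 3 min over 48°C-58°C. Pooled aliquots were extracted in PBS with 0.5% NP-40 at 4°C, and the supernatant after 21,000xg for 90 min was measured by TMTpro 16plex LC-MS/MS with channel sums equalised. Reported thermal stability, relative to control samples and from duplicates, is a log2 fold change.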

[2] = compound: CC(=O)c1cnc2ccc(-c3cc(Cl)c(O)c(Cl)c3)nc2c1N[C@H]1CC[C@H](CN(C)C)CC1
How it was run: as §1

[3] = compound: CC(C)C1=C2N=C(C=C(N2N=C1)NCC3=CC=CC=C3)NCCCCCCN
How it was run: as §1

[4] = compound: CC(C)N(C[C@H]1O[C@@H](n2cnc3c(N)ncnc32)[C@H](O)[C@@H]1O)[C@H]1C[C@@H](CCc2nc3cc(C(C)(C)C)ccc3[nH]2)C1 [pinometostat]
How it was run: as §1

[5] = compound: CC1=C(C(CC(=O)N1)C2=CC=C(C=C2)C(F)(F)F)C(=O)NC3=C(C=C4C(=C3)C=NN4)F
How it was run: as §1

[6] = compound: CC1=C(C=C(C=C1)NC(=O)C2=CC(=CC=C2)C(C)(C)C#N)NC3=CC4=C(C=C3)N=CN(C4=O)C
How it was run: as §1

[7] = compound: CC1=NC(=CC=C1)C2=C(N=C(N2)C(C)(C)C)C3=CC4=NC=CN=C4C=C3
How it was run: as §1

[8] = compound: CCCS(=O)(=O)Nc1ccc(F)c(C(=O)c2c[nH]c3ncc(-c4ccc(Cl)cc4)cc23)c1F [vemurafenib]
How it was run: as §1

[9] = compound: CCCc1cc(C)[nH]c(=O)c1CNC(=O)c1cc(-c2ccnc(N3CCN(C)CC3)c2)cc2c1cnn2C(C)C
How it was run: as §1

[10] = compound: CCN(CC)Cc1ccc2cc(COC(=O)Nc3ccc(C(=O)NO)cc3)ccc2c1 [givinostat]
How it was run: as §1

[11] = compound: C=CC(=O)N1CCC[C@@H](n2nc(-c3ccc(Oc4ccccc4)cc3)c3c(N)ncnc32)C1 [ibrutinib]
How it was run: as §1

[12] = compound: CC(C)(C)Cn1c(N)nc2ccc(-c3[nH]c(C(C)(C)C)nc3-c3ccc(F)cc3)nc21 [ralimetinib]
How it was run: as §1

[13] = compound: CC(C)(O)CC(=O)NCCn1ccc2ncnc(Nc3ccc(Oc4cccc(C(F)(F)F)c4)c(Cl)c3)c21
How it was run: as §1

[14] = compound: CC(C)C[C@@H](C=O)NC(=O)[C@H](CC(C)C)NC(=O)[C@H](CC(C)C)NC(=O)OCc1ccccc1
How it was run: as §1

[15] = compound: CC1=C(C2=C(C=C1)C(=O)C3=CC=CC=C3N2CCCN)C
How it was run: as §1

[16] = compound: CC1=C(C=C(C=C1)NC(=O)C2=CC(=CC=C2)N(C)C)NC(=O)C3=CC=C(C=C3)O
How it was run: as §1

[17] = compound: CC1=CC=C(C=C1)SC2=C3C=C(SC3=CN=C2)C(=O)N
How it was run: as §1

[18] = compound: CCCCN(Cc1ccc(C(=O)NO)cc1)C(=O)Nc1ccccc1 [Nexturastat A]
How it was run: as §1

[19] = compound: CCCS(=O)(=O)Nc1ccc(F)c(C(=O)c2c[nH]c3ncc(Cl)cc23)c1F
How it was run: as §1

[20] = compound: CCN(CCCOc1ccc2c(Nc3cc(CC(=O)Nc4cccc(F)c4)[nH]n3)ncnc2c1)CCOP(=O)(O)O [barasertib]
How it was run: as §1

Measured: log2 fold change

MITF (UniProt O75030)
active: [3] -0.581
inactive: [1] 0.166 | [2] -0.212 | [4] 0.074 | [5] 0.158 | [6] 0.005 | [7] 0.107 | [8] 0.016 | [9] -0.281 | [10] -0.002

MOB2 isoform 3 (UniProt Q70IA6)
inactive: [11] -0.061 | [12] 0.039 | [13] -0.15 | [3] -0.01 | [14] -0.021 | [5] -0.037 | [15] 0.106 | [16] -0.039 | [17] 0.081 | [18] -0.149 | [19] 0.018 | [9] 0.163 | [10] 0.061 | [20] -0.121

MTHFD1, A0A384N5Y3
Chain of MTHFD1, A0A384N5Y3 (A0A384N5Y3 whole entry, looked up): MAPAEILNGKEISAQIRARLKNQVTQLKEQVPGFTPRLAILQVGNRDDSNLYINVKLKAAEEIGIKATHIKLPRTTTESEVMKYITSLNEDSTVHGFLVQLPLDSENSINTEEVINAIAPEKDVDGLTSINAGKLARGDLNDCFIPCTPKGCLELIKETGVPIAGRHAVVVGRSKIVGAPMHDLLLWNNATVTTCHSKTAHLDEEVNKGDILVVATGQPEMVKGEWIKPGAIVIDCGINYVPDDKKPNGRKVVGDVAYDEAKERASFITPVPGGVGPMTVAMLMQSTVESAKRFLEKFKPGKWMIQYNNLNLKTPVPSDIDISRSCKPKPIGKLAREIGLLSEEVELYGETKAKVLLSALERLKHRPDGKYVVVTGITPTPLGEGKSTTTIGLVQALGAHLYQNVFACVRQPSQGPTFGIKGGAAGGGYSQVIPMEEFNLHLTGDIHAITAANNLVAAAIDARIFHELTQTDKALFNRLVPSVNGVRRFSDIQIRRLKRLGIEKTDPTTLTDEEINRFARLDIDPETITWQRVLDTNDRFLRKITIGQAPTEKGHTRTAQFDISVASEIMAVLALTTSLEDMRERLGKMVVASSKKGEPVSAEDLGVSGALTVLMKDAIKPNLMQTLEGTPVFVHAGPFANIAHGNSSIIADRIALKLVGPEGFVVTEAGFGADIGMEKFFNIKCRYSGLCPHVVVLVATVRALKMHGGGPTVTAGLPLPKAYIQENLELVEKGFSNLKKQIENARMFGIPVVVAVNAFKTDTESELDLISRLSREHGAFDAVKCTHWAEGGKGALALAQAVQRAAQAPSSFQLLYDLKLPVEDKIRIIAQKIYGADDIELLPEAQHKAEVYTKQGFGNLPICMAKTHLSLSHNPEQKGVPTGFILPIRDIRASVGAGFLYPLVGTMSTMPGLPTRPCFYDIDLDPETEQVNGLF
inactive: [11] 0.002 | [2] -0.085 | [12] 0 | [13] -0.034 | [14] -0.008 | [5] -0.024 | [15] 0.049 | [6] 0.036 | [16] -0.107 | [17] -0.055 | [18] 0.013 | [8] 0.088 | [19] 0.058 | [9] -0.035 | [20] 0.044

MPHOSPH8 isoform 2 (UniProt Q99549)
Chain of UniProt Q99549 (Q99549 whole entry, looked up): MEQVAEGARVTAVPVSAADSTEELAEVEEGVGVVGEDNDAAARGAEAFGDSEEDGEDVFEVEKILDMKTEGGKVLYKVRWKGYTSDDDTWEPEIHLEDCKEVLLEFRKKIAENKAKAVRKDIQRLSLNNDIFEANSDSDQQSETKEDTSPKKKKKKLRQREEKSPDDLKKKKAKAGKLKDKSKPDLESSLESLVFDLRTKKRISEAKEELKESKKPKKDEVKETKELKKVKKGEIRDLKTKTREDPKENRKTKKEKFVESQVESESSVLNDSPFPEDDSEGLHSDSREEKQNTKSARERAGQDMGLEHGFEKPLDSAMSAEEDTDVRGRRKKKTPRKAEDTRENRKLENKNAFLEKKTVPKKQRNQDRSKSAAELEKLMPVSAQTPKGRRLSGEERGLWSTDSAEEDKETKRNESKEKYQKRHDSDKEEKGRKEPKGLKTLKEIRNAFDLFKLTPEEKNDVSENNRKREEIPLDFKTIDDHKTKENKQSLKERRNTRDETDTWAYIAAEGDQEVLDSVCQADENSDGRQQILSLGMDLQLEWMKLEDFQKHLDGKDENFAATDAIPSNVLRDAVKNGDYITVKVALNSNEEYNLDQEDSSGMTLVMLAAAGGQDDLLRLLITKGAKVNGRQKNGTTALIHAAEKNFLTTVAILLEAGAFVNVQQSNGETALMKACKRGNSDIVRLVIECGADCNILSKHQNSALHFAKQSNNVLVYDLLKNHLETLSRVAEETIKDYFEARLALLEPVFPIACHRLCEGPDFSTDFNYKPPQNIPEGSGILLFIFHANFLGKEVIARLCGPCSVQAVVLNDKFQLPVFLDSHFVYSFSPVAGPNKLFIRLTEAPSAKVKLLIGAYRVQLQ
active: [15] -0.84
inactive: [1] -0.149 | [2] 0.026 | [12] 0.271 | [13] -0.06 | [14] 0.035 | [4] -0.027 | [6] -0.159 | [16] 0.179 | [17] -0.159 | [7] -0.022 | [18] -0.013 | [8] -0.02 | [19] -0.1 | [9] -0.002

OSBPL3 (UniProt Q9H4L5)
inactive: [1] -0.083 | [2] -0.277 | [12] 0.309 | [13] 0.252 | [3] 0.506 | [14] 0.206 | [4] 0.204 | [5] -0.165 | [15] -0.069 | [6] 0.35 | [16] 0.04 | [17] 0.006 | [7] -0.062 | [18] 0.471 | [8] -0.267 | [19] -0.09 | [10] -0.204

P4HA2 (UniProt O15460)
Chain of UniProt O15460 (O15460 whole entry, looked up): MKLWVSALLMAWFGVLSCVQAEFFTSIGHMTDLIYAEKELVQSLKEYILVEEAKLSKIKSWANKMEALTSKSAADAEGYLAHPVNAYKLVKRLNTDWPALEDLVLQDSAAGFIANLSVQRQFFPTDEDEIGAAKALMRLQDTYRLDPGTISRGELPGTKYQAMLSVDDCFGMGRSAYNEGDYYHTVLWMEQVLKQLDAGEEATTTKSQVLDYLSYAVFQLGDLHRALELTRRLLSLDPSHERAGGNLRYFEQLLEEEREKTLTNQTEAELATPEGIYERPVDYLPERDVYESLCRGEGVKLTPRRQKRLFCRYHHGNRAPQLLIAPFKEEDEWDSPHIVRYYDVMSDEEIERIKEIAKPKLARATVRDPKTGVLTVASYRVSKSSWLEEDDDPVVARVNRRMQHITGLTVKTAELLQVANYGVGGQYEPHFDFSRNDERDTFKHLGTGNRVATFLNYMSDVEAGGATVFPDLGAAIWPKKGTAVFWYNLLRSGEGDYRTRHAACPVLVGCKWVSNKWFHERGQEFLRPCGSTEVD
inactive: [1] -0.072 | [11] 0.168 | [12] 0.038 | [13] 0.045 | [3] -0.017 | [14] 0.062 | [4] 0.06 | [5] 0.039 | [15] 0 | [6] -0.038 | [16] -0.014 | [17] 0.033 | [7] -0.102 | [18] 0.402 | [8] -0.093 | [19] -0.038 | [9] 0.043 | [10] 0.058 | [20] 0.101

MXRA7 isoform 3 (UniProt P84157)
Chain of UniProt P84157 (P84157 whole entry, looked up): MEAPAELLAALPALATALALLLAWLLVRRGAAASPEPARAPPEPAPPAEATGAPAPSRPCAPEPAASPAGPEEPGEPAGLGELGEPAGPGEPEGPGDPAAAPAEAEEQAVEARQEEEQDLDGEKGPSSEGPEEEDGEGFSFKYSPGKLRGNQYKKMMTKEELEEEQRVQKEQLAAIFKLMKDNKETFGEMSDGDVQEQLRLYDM
inactive: [12] -0.031 | [14] 0.151 | [16] 0.178 | [17] -0.174 | [19] 0.193

NCBP2AS2 (UniProt Q69YL0)
Chain of UniProt Q69YL0 (Q69YL0 whole entry, looked up): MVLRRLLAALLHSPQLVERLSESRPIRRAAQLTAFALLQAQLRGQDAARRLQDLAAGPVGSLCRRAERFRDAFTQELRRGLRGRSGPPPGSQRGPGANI
active: [3] -0.869
inactive: [11] 0.07 | [2] 0.21 | [12] -0.01 | [14] 0.026 | [5] 0.089 | [15] -0.008 | [6] 0.069 | [16] 0.017 | [17] 0.162 | [8] -0.039 | [19] 0.037 | [9] -0.096 | [10] -0.146 | [20] 0.072

NDUFA7 (UniProt M0R0N0)
inactive: [11] -0.109 | [3] -0.136 | [6] -0.011 | [8] -0.195 | [10] 0.104 | [20] 0.052

NAP1L1 (UniProt B7Z9C2)
inactive: [1] -0.147 | [11] -0.04 | [2] -0.058 | [3] 0.359 | [4] -0.052 | [5] 0.111 | [7] 0.14 | [8] -0.304 | [9] -0.109 | [10] -0.053 | [20] -0.002

NA, A0A494C071
inactive: [1] -0.011 | [11] -0.1 | [2] -0.038 | [13] 0.03 | [4] -0.034 | [5] 0.013 | [15] -0.141 | [7] 0.011 | [18] -0.081 | [8] -0.142 | [9] -0.159 | [20] 0.043

NCOA5 (UniProt Q9HCD5)
inactive: [1] -0.136 | [12] -0.012 | [3] -0.194 | [14] 0.055 | [4] 0.048 | [5] 0.082 | [6] 0.076 | [16] 0.134 | [17] 0.099 | [7] -0.315 | [19] -0.096 | [10] 0.08

MOB3B (UniProt Q86TA1)
Chain of UniProt Q86TA1 (Q86TA1 whole entry, looked up): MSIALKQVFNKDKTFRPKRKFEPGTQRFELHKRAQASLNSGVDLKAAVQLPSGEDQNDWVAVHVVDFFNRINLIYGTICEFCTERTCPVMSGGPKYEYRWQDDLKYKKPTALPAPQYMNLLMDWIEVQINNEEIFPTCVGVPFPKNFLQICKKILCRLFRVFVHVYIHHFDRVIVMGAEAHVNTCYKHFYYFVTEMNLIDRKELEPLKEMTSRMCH
inactive: [1] -0.26 | [11] -0.001 | [2] -0.026 | [3] -0.169 | [4] -0.056 | [5] -0.116 | [15] 0.024 | [17] -0.147 | [7] -0.033 | [8] 0.137 | [19] -0.272 | [9] 0.039 | [10] 0.174 | [20] 0.018

NA, A0A1W2PSA9
inactive: [2] -0.13 | [12] 0.004 | [14] 0.122 | [15] -0.27 | [16] 0.108

NKTR (UniProt P30414)
Chain of UniProt P30414 (P30414 whole entry, looked up): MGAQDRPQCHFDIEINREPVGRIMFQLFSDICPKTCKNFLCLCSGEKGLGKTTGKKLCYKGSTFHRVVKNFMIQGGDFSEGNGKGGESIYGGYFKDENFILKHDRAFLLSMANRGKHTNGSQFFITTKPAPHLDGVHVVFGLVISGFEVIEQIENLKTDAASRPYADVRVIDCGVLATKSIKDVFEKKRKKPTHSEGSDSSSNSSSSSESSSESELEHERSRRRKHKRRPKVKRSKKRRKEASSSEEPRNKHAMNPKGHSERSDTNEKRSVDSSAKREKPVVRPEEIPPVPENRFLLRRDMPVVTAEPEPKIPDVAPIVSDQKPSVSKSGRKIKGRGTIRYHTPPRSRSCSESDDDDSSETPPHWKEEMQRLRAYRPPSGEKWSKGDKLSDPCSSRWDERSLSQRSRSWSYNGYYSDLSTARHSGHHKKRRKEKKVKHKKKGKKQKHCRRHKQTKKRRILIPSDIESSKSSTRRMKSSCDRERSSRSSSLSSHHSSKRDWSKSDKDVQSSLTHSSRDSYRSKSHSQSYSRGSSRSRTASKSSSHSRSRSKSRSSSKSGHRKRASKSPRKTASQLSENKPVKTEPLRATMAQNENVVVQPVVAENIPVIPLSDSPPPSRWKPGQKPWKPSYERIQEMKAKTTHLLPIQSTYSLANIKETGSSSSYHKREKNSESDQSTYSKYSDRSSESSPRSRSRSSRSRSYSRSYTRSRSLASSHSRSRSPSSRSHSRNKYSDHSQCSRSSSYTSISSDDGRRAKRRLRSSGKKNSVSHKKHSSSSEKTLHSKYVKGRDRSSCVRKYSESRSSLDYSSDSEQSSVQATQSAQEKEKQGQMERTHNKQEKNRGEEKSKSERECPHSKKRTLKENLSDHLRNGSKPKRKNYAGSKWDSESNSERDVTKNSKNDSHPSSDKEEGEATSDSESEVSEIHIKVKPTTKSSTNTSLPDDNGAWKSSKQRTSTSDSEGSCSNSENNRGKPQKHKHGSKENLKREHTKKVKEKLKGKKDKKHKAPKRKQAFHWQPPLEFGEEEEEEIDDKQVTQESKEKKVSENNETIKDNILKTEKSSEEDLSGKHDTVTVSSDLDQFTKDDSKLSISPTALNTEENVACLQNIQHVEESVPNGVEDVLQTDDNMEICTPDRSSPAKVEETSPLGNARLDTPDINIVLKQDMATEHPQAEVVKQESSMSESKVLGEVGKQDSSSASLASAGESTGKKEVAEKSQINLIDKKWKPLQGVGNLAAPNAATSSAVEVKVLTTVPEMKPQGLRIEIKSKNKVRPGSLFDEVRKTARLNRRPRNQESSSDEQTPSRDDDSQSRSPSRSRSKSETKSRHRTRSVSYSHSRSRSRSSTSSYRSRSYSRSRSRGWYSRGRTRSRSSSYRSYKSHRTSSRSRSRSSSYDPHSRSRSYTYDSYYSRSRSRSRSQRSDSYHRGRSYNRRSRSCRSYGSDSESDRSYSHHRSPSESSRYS
inactive: [11] -0.191 | [3] 0.084 | [17] -0.041 | [19] -0.4 | [9] -0.045 | [10] 0.532 | [20] 0.042

MSANTD2 (UniProt Q6P1R3)
inactive: [13] 0.047 | [15] 0.012 | [6] -0.024 | [18] 0.239 | [8] -0.062

NIPSNAP2 (UniProt C9J7B1)
inactive: [11] 0.052 | [2] -0.389 | [6] 0.067 | [9] -0.182 | [20] 0.01

NEU3 isoform 2 (UniProt Q9UQ49)
active: [3] -0.984
inactive: [6] 0.022 | [17] -0.112 | [19] 0.133 | [10] 0.189

PACRGL (UniProt Q8N7B6)
inactive: [6] 0.01

NUDT6 (UniProt P53370)
Chain of UniProt P53370 (P53370 whole entry, looked up): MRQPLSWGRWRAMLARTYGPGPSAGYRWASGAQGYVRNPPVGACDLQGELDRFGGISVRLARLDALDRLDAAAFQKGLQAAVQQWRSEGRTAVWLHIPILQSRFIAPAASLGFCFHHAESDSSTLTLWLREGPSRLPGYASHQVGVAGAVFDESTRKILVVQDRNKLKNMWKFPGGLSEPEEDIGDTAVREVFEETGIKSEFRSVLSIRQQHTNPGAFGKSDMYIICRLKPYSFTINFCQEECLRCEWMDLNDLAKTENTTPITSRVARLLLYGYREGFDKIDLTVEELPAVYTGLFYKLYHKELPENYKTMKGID
inactive: [1] -0.143 | [12] 0.183 | [13] -0.106 | [3] -0.033 | [14] 0.035 | [4] 0.071 | [5] -0.161 | [15] 0.283 | [16] 0.049 | [17] 0.064 | [7] 0.075 | [18] -0.119 | [8] 0.002 | [19] -0.037 | [9] -0.092 | [10] -0.027

MRM2 (UniProt Q9UI43)
Chain of UniProt Q9UI43 (Q9UI43 whole entry, looked up): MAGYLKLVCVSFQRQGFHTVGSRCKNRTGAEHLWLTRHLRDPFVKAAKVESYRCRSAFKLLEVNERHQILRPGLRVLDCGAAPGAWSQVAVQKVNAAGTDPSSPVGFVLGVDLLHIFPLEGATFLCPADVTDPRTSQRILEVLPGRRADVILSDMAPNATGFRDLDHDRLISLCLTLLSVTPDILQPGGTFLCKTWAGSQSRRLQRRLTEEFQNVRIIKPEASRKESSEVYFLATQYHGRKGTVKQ
inactive: [2] -0.119 | [3] -0.075 | [5] 0.057 | [15] 0.104 | [17] 0.046 | [8] 0.047 | [19] -0.078 | [10] 0.001
